# Data taken from PubChem BioAssay (NCATS).
# Several values for one entry are separate records, joined by “and”; a condition that tells them apart may be missing. Equal values may be shown once. Records with an inconclusive call do not appear. A call without a number means that no potency is given here. Activity calls are given as the source filed them. Unless noted, the call rests on the fitted dose curve; in most records, active means well fitted curve in the direction sought with a large enough effect; inconclusive means small, poorly fitted or top-dose-only effect, or another doubt; inactive means no such curve, though single readings can be large; an effect the other way counts as inactive or inconclusive.
# How the values were obtained:
# [1] = target: Mitogen-activated protein kinase 10 (Mus musculus) (UniProt Q61831); test: JNK3 AlphaScreen Assay (AID 530; active means well fitted curve in either direction with a large enough effect, not every such curve was filed as active;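 further: kinase came from lysate of stimulated human HepG2 cells; signal reports phosphorylation of biotinylated GST-cJun 1-79 at Ser73 with 10 µM ATP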)
# Procedure, shortened: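 JNK3 came from HepG2 lysates pre-activated with IL-1beta and TNF-alpha and phosphorylated biotinylated GST-cJun (1-79) at 10 uM ATP, pH 7.6, room temperature. Compounds were titrated. AlphaScreen signal used anti-phospho-cJun (Ser73) antibody.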
# [2] = Cell Viability - LYMP2-021 (AID 974);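 further: compound exposure lasts 24 hours at 37 °C; nearly all actives have a fitted effect of over 55% in size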; further: potency means the concentration at half of the fitted maximal effect
# Procedure, shortened: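 Concentration-response cytotoxicity in a human lymphoblastoid line: 24 hr treatment at 37 C in complete culture medium, tetraoctylammonium bromide as positive control, luminescent ATP quantitation as viability measure.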
# [3] = Cell Viability - LYMP2-007 (AID 979);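 further: cells exposed to compound for 24 h before reading; nearly all actives have a fitted effect of over 60% in size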; further: potency means the concentration at half of the fitted maximal effect
# Procedure, shortened: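 Acute toxicity is scored as a concentration-dependent fall in intracellular ATP in human lymphoblastoid cells treated 24 hr at 37 C, measured by luciferase luminescence; Hill-equation modelling yields AC50.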
# [4] = Cell Viability - LYMP2-018 (AID 985);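 further: compound exposure lasted 24 hr at 37 °C; nearly all actives have a fitted effect of over 50% in size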; further: potency means the concentration at half of the fitted maximal effect
# Procedure, shortened: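 Acute cytotoxicity is scored as a concentration-dependent drop in intracellular ATP after 24 hr exposure of the lymphoblastoid line in complete culture medium, measured by luciferase luminescence. Potency is expressed as AC50 from Hill modelling.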
# [5] = qHTS assay for small molecule antagonists of peroxisome proliferator-activated receptor delta signaling (AID 588535); settings: HEK293T PPARd-UAS-bla, beta-lactamase FRET ratio, 18 h; 460 nm channel;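 further: cells co-treated with a PPAR-delta agonist as stimulator during compound exposure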
# Procedure, shortened: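 GeneBLAzer PPAR-delta-UAS-bla HEK293T cells in medium with 2% charcoal/dextran FBS were preincubated 5 hrs at 37 C, then given compounds, incubated 18 hrs at 37 C, and read by CCF4 beta-lactamase fluorescence; IC50 from Hill fits.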
# [6] = target: Peroxisome proliferator-activated receptor gamma (Homo sapiens) (UniProt P37231); test: qHTS assay for small molecule antagonists of peroxisome proliferator-activated receptor gamma signaling (AID 588537; active means well fitted inhibition curve with a large enough effect in the signal ratio, with a control signal flat, not every such curve was filed as active; the % refers to the signal ratio; further: potency means the concentration at half of the fitted maximal effect)
# Sequence of Peroxisome proliferator-activated receptor gamma (Homo sapiens) (P37231 whole entry, looked up): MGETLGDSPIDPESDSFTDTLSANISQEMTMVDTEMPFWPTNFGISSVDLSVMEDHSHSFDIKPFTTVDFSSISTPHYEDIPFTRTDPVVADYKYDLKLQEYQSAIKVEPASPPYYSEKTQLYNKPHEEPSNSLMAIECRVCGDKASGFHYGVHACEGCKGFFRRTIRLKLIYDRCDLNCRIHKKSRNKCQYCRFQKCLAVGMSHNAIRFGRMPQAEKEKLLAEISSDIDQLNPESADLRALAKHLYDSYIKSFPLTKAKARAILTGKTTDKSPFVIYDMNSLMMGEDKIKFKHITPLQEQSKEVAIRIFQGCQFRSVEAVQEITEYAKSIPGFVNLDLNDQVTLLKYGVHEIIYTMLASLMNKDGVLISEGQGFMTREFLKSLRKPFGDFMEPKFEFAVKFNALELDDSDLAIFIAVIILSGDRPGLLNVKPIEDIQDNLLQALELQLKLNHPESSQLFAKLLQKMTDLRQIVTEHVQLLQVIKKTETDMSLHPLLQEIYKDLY
# Procedure, shortened: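 PPAR-gamma-UAS-bla HEK293 cells (3000/well, 1% charcoal/dextran-stripped FBS) were preincubated 6-6.5 h at 37 C, given titrated compounds, then stimulated with 50 nM rosiglitazone for 16 h. Beta-lactamase activity was read with CCF4 dye; IC50 came from Hill fits.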
# [7] = target: Vitamin D3 receptor (Homo sapiens) (UniProt P11473); test: qHTS assay for small molecule antagonists of vitamin D receptor signaling (AID 588541; calls by dose curve;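 further: receptor activated by calcitriol during compound treatment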)
# Sequence of Vitamin D3 receptor (Homo sapiens) (P11473 whole entry, looked up): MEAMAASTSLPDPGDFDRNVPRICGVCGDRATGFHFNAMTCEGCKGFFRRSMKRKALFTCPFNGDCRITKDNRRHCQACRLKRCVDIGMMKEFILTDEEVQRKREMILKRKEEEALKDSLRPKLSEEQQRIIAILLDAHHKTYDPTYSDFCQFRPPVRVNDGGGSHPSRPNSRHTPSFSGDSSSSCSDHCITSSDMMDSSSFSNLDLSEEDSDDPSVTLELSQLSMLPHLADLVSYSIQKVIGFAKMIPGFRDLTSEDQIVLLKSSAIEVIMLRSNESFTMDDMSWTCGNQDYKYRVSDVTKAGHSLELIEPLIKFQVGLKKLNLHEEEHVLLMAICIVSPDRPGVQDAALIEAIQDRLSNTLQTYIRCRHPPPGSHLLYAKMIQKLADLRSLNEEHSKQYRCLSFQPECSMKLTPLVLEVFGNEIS
# Procedure, shortened: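 VDR-UAS-bla HEK293T cells (2000/well, 2% charcoal-stripped FBS) were treated with titrated compounds plus 1-alpha,25-dihydroxyvitamin D3 (50 nM or 3 nM final) for 16 h at 37 C. CCF4 beta-lactamase fluorescence was read; Hill fits gave IC50.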
# [8] = MultiTox-Fluor Cytotoxicity Assay - LYMP1-001 - Live Cells (AID 947)
# [9] = Cell Viability - LYMP2-014 (AID 983); further: nearly all actives have a fitted effect of over 50% in size; further: potency means the concentration at half of the fitted maximal effect
# Procedure, shortened: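 Decrease in intracellular ATP after 24 hr treatment at 37 C, measured by luciferase luminescence, indicated cytotoxicity. Concentration-response data were fitted with the standard Hill equation to give AC50.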
# [10] = target: Retinoic acid receptor RXR-alpha (Homo sapiens) (UniProt P19793); test: qHTS assay for small molecule antagonists of retinoid X receptor alpha signaling (AID 588546; active means well fitted inhibition curve with a large enough effect in the signal ratio, with a control signal flat, not every such curve was filed as active; the % refers to the signal ratio;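 further: cells stimulated with 9-cis-retinoic acid as agonist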); settings: HEK293T RXRa-UAS-bla, beta-lactamase ratio, antagonist mode
# Sequence of Retinoic acid receptor RXR-alpha (Homo sapiens) (P19793 whole entry, looked up): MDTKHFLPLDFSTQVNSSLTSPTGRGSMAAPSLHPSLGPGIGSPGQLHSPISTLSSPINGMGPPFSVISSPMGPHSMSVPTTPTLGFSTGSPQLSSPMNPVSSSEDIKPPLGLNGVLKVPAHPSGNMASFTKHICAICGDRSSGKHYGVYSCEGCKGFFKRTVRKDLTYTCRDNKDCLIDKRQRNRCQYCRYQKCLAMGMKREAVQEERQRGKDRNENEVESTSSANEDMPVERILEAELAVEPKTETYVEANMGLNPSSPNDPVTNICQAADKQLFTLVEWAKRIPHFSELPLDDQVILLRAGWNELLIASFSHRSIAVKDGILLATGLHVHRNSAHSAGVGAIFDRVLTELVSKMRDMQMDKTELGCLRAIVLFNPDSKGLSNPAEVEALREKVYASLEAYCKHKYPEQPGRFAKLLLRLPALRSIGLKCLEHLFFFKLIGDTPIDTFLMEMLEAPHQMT
# Procedure, shortened: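 Beta-lactamase reporter inhibition, read as CCF4 fluorescence ratio (ex 405, em 460/530 nm) after 2 h at RT. HEK293T UAS-bla cells, 2500/well, were stimulated with 9-cis-RA at 500 or 100 nM final alongside test compound for 18 h at 37 C.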
# [11] = target: Thyroid hormone receptor beta (Homo sapiens) (UniProt P10828); test: qHTS assay for small molecule antagonists of thyroid hormone receptor beta signaling (AID 588547; active means well fitted inhibition curve with a large enough effect in the signal ratio, with a control signal flat, not every such curve was filed as active; the % refers to the signal ratio;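 further: cells stimulated with 0.4 nM T3 agonist during compound exposure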); settings: TR-UAS-bla HEK293, beta-lactamase ratio, antagonist mode, 18 h
# Sequence of Thyroid hormone receptor beta (Homo sapiens) (P10828 whole entry, looked up): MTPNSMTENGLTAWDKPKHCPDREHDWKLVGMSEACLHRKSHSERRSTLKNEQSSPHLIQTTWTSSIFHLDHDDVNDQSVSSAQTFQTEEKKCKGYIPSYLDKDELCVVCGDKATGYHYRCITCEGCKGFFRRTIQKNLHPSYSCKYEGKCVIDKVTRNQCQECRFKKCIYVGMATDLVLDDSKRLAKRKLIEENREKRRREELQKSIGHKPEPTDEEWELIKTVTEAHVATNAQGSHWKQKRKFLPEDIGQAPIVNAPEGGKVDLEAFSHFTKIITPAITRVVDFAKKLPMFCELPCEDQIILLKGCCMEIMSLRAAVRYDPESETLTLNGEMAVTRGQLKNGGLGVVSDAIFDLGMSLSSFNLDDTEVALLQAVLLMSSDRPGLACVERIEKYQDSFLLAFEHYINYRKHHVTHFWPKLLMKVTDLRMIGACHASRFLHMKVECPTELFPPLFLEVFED
# Procedure, shortened: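 TR-UAS-bla GripTite HEK293 cells in 2% charcoal/dextran FBS medium were preincubated 4 h at 37 C, given compound (0.59 nM to 92 uM) plus 0.4 nM T3 (final) for 18 h, then CCF4 for 2 h at RT; Hill fit gave IC50.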
# [12] = qHTS assay for small molecule activators of the p53 signaling pathway (AID 651743; active means well fitted activation curve with a large enough effect in the signal ratio, not every such curve was filed as active; the % refers to the signal ratio); settings: HCT-116 p53RE-bla, beta-lactamase FRET ratio, 16 h; activation: stronger effect = higher value
# Procedure, shortened: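 p53RE-bla HCT-116 cells with a stably integrated beta-lactamase reporter under p53 response elements were plated, rested 5 hours at 37 C/5% CO2, then exposed to compounds in DMSO for 16 hours at 37 C. LiveBLAzer B/G FRET substrate was read after 2 hours at room temperature.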
# [13] = Cell Viability - NIH 3T3 (AID 541); settings: NIH 3T3 cell viability, qHTS; activity change, negative = cytotoxicity: at 92.2 µM (top of the series);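 further: cells exposed to compound for 40 hours; nearly all actives have a fitted effect of over 25% in size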; further: potency means the concentration at half of the fitted maximal effect
# Procedure, shortened: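 AC50 values reflect concentration-dependent loss of intracellular ATP in NIH 3T3 cells after 40 hr treatment in complete culture medium, quantified by luciferase-based luminescence.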
# [14] = Cell Viability - LYMP1-003 - Assay at 40 hr (AID 964); further: nearly all actives have a fitted effect of over 60% in size; further: potency means the concentration at half of the fitted maximal effect
# Procedure, shortened: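 This qHTS cytotoxicity screen treats human lymphoblastoid cells (LYMP1-003) with compounds for 40 hr and quantifies cellular ATP via luciferase luminescence.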
# [15] = Cell Viability - LYMP2-004 (AID 966); further: nearly all actives have a fitted effect of over 65% in size; further: potency means the concentration at half of the fitted maximal effect
# Procedure, shortened: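 Acute toxicity is scored as a concentration-dependent drop in intracellular ATP, quantified by luciferase luminescence, in human lymphoblastoid cells exposed to compound for 24 hr. AC50 derives from Hill-equation modelling.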
# [16] = Cell Viability - LYMP2-025 (AID 976); further: potency means the concentration at half of the fitted maximal effect
# Procedure, shortened: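 In qHTS format, LYMP2-025 lymphoblastoid cells in complete culture medium received compound for 24 hr; ATP-based CellTiter-Glo signal gave viability, with AC50 derived by Hill equation.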
# [17] = Cell Viability - LYMP2-016 (AID 984);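 further: cells exposed to compound for 24 hours at 37 °C; nearly all actives have a fitted effect of over 55% in size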
# Procedure, shortened: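 Cytotoxicity was scored by luminescent ATP content (CellTiter-Glo) after 24 h compound exposure at 37 C of a human lymphoblastoid line at 2500 cells/well. Concentration-response data were fitted to the Hill equation for AC50.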
# [18] = target: Bile acid receptor (Homo sapiens) (UniProt Q96RI1); test: qHTS assay for small molecule antagonists of farnesoid X receptor signaling (AID 588526; calls by dose curve)
# Sequence of Bile acid receptor (Homo sapiens) (Q96RI1 whole entry, looked up): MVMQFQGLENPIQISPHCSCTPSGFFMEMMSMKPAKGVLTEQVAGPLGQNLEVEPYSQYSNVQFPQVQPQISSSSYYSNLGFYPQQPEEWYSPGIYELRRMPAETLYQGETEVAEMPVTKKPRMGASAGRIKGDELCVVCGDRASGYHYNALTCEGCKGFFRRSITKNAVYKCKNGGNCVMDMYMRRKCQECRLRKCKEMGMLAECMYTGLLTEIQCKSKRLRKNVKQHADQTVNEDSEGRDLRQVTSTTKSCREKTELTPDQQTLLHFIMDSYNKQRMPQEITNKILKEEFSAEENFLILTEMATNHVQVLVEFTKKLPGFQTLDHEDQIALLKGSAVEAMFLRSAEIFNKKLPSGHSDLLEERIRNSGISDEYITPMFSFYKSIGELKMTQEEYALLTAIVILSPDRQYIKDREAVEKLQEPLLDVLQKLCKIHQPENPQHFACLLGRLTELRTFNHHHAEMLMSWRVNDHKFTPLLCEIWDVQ
# Procedure, shortened: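 Concentration-response titrations were fitted to the Hill equation for half-maximal inhibition and maximal response, with data normalised to 50 uM chenodeoxycholic acid and DMSO control wells. Cells: FXR-UAS-bla HEK293T, dialyzed FBS.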
# [19] = Cell Viability - Jurkat (AID 426;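 active means dose-dependent loss of cell ATP signal giving a full or clear fitted curve, ranked by lower potency value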;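 further: potency means the concentration at half of the fitted maximal effect; cells exposed to compound for 40 hours at 37 °C before ATP read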); settings: qHTS
# Procedure, shortened: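 Seed 5000 Jurkat E6-1 cells/well; add compound; incubate 40 hr at 37 °C; add CellTiter-Glo; wait 20 min at room temperature; read luminescence. Fit concentration-response with Hill equation for AC50.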
# [20] = Cell Viability - H-4-II-E (AID 543);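 further: cells exposed to compound for 40 hours; nearly all actives have a fitted effect of over 35% in size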; further: potency means the concentration at half of the fitted maximal effect
# Procedure, shortened: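 Here, cytotoxicity is measured in the rat hepatoma line H-4-II-E as loss of intracellular ATP after 40 hr compound treatment, detected by luciferase luminescence.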
compound,measurement,setting,value
S=C(NC1CCCCC1)NC1CCCCC1,Potency,[1],inactive
same,Potency,[2],inactive
same,Potency,[3],inactive
same,Potency,[4],inactive
same,max response,[5],-15.4%
same,Potency,[6],inactive
same,Potency,[7],inactive
O=C(O)/C=C/c1ccc(/C=C/C(=O)O)cc1,Potency,[8],inactive
same,Potency,[3],inactive
same,Potency,[9],inactive
same,Potency,[4],inactive
same,max response,[5],-11.1%
same,max response,[10],14.1% (inactive)
same,activity change % (negative = inhibition),[11],2.91% (inactive)
same,activation,[12],1.28% (inactive)
Oc1cc(Cl)cc(Cl)c1Cl,Potency,[1],inactive
same,"activity change, negative = cytotoxicity",[13],-14.4% (inactive)
same,Potency,[14],inactive
same,Potency,[15],inactive
same,Potency,[16],inactive
same,Potency,[17],inactive
same,Potency,[4],inactive
same,Potency,[7],inactive
CC(=O)OC(C(=O)c1ccccc1)c1ccccc1 (configuration not stated),Potency,[14],inactive
same,Potency,[15],inactive
same,Potency,[2],inactive
same,Potency,[3],inactive
same,Potency,[9],inactive
same,Potency,[17],inactive
same,Potency,[4],inactive
same,Potency,[18],inactive
same,Potency,[6],inactive
same,max response,[10],22.3% (inactive)
O=C1c2ccccc2C(=O)C1(O)O,Potency,[19],34.4 µM (active)
same,Potency,[1],inactive
same,Potency,[15],50.1 µM (active)
same,Potency,[9],inactive
same,Potency,[17],inactive
same,Potency,[4],inactive
same,max response,[10],29.7% (inactive)
same,activity change % (negative = inhibition),[11],-4.45% (inactive)
CCCCCCCCOc1ccc(C(=O)O)cc1,Potency,[8],inactive
same,Potency,[14],inactive
same,Potency,[15],inactive
same,Potency,[2],inactive
same,Potency,[16],inactive
same,Potency,[17],inactive
same,Potency,[18],inactive
same,activity change % (negative = inhibition),[11],10% (inactive)
O=C(OCC1CO1)C1CCCCC1C(=O)OCC1CO1 (configuration not stated),Potency,[1],inactive
same,"activity change, negative = cytotoxicity",[13],-15% (inactive)
same,Potency,[8],inactive
same,Potency,[2],50.1 µM (active)
same,Potency,[16],inactive
same,Potency,[3],50.1 µM (active)
same,Potency,[4],39.8 µM (active)
same,activity change % (negative = inhibition),[11],-2.36% (inactive)
c1ccc(SCCSc2ccccc2)cc1,Potency,[8],inactive
same,Potency,[14],inactive
same,Potency,[2],inactive
same,Potency,[3],inactive
same,Potency,[4],inactive
same,Potency,[18],inactive
same,max response,[5],21.4%
same,Potency,[6],inactive
same,Potency,[7],inactive
same,activity change % (negative = inhibition),[11],8.32% (inactive)
same,activation,[12],-1.09% (inactive)
CN(C)c1ccc(C(=N)c2ccc(N(C)C)cc2)cc1,Potency,[1],inactive
same,Potency,[20],12.6 µM (active)
same,Potency,[9],39.8 µM (active)
same,Potency,[6],14.1 µM (active)
same,Potency,[7],inactive
same,activity change % (negative = inhibition),[11],-25.2% (inactive)
Nc1ccc(N)c(Cl)c1,Potency,[1],inactive
same,Potency,[13],31.6 µM (active)
same,Potency,[20],inactive
same,Potency,[2],inactive
same,Potency,[3],inactive
same,Potency,[9],inactive
same,Potency,[17],inactive
same,Potency,[4],inactive
same,max response,[5],-6.58%
same,Potency,[7],inactive
same,max response,[10],9.54% (inactive)
same,activation,[12],1.03% (inactive)
Brc1cc(Br)c(Oc2cc(Br)c(Br)cc2Br)cc1Br,Potency,[14],inactive
same,Potency,[15],inactive
same,Potency,[2],inactive
same,Potency,[16],inactive
same,Potency,[3],inactive
same,Potency,[4],inactive
same,Potency,[7],inactive
C=CC(=O)OCCCCCCOC(=O)C=C,Potency,[1],inactive
same,Potency,[13],7.94 µM (active)
same,Potency,[20],39.8 µM (active)
same,Potency,[14],39.8 µM (active)
same,Potency,[15],39.8 µM (active)
same,Potency,[16],50.1 µM (active)
same,Potency,[9],50.1 µM (active)
same,Potency,[4],39.8 µM (active)
same,Potency,[18],inactive
same,max response,[5],35%
same,Potency,[6],inactive
same,max response,[10],-43.4% (inactive) and 3.26% (inactive)
same,activity change % (negative = inhibition),[11],-7.08% (inactive)
CC[C@@H](CO)Nc1nc(NCc2ccccc2)c2ncn(C(C)C)c2n1,Potency,[1],inactive
